{"source": "PubChem BioAssay (NCI)", "note": "This is part of a sample that, as a whole, favours compounds with a hit. Of some 83,000 tested, about 20% had one in any assay.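 Values shown are percent growth following 48 h exposure of cells in 96-well plates to a single concentration of compound; below 10 was considered active.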 Unmarked numbers belong to inactive results. The source made the active and inactive calls.", "data": [{"tested_on": "HL-60(TB) leukemia", "test": "NCI-60 one-dose screen, 48 h (100 = growth as untreated, 0 = no growth, -100 = all killed)", "conditions": "10 µM unless noted", "values": [{"smiles": "COc1ccccc1/C=C1\\COc2ccc(O)cc2C1=O", "growth": "1.08% (active)"}, {"smiles": "COc1cc(Cl)cc(-c2nn(-c3cccc(NC(=O)Nc4ccc(Cl)c(C(F)(F)F)c4)c3)cc2-c2ccncc2)c1", "growth": "-9.59% (active)"}, {"smiles": "CC(=O)NNC(=S)N/C=C/c1c(C)ccc([N+](=O)[O-])c1[N+](=O)[O-]", "growth": "99.9%"}, {"smiles": "O=C1O[C@@H](c2ccccc2Cl)[C@@H]2c3cc4c(cc3CCN12)OCO4", "growth": "92.1%"}, {"smiles": "Cc1cc(N/N=C/c2nc(-c3ccc(Cl)cc3)oc2C)c2cc(Br)ccc2n1", "growth": "59%"}, {"smiles": "Clc1cccc(Nc2ncnc3ccc(-c4cnc5[nH]ccc5c4)cc23)c1", "growth": "105%"}, {"smiles": "CN1CCN(CCOc2ccc(-c3cnc4c(-c5ccc(C(F)(F)F)cc5)cnn4c3)cc2)CC1", "growth": "-32.5% (active)"}, {"smiles": "COC(=O)c1c2c(c(C)[n+]([O-])c1C)C(=O)C(NCc1cccc(OC)c1)=CC2=O", "growth": "-52.2% (active)"}, {"smiles": "COc1ccc(-c2cc(-c3cccnc3)nc3sc(C(=O)Nc4ccccc4)c(N)c23)cc1OC", "growth": "60.2%"}, {"smiles": "Cn1cc(-c2nonc2-c2c[nH]c3ccccc23)c2cccnc21", "growth": "4.76% (active)"}, {"smiles": "Nc1c2c(c(O)c3c1=C(CO)C=N3)=NCCS2", "growth": "-33.7% (active)"}, {"smiles": "CN(C)c1ccc(/C=C/C(=O)c2ccccc2)cc1", "growth": "66.7%"}, {"smiles": "CCOC(=O)c1nn(-c2ccc(S(N)(=O)=O)cc2)c2nc(C)cc(=O)n12", "growth": "101%"}, {"smiles": "O=C(c1ccc2ncc(-c3nc(NC4CC4)ncc3F)n2c1)N1CCOCC1", "growth": "-30.3% (active)"}, {"smiles": "COc1cc(CSc2nc3ccc(Cl)cc3c(=O)n2-c2ccccc2)cc(OC)c1OC", "growth": "90.8%"}, {"smiles": "CC(=O)Oc1ccc(OC(C)=O)c2ccccc12", "growth": "-17.4% (active)"}, {"smiles": "COc1ccc2c(c1)C(=O)/C(=C/c1ccc(O)cc1)O2", "growth": "59.4%"}, {"smiles": "CC(=O)N1N=C(c2ccc(Nc3nc(Nc4ccc(F)cc4)nc(Nc4ccc(F)cc4)n3)cc2)CC1c1ccc(N(C)C)cc1", "note": "(stereo not given)", "growth": "10% (active)"}, {"smiles": "CCCCOC(=O)c1cccc([N+](=O)[O-])c1", "growth": "142%"}, {"smiles": "CC(C)(CC(=O)O)CC(=O)O", "growth": "103%"}, {"smiles": "Cc1ccc(-c2nc(N3CCN(CC(=O)Nc4ccc(Cl)c(C(F)(F)F)c4)CC3)c3ccccc3n2)cc1", "growth": "97.6%"}, {"smiles": "CSc1nc(Nc2cccc(NC(=O)/C(C#N)=C/c3c(Cl)cccc3Cl)c2)c(C#N)c(-c2cccc([N+](=O)[O-])c2)n1", "growth": "58.3%"}, {"smiles": "Cc1cc(N2CCCCCC2)nc(NC2CCCC(Nc3ccnc4cc(Cl)ccc34)C2)n1", "note": "(stereo not given)", "growth": "-71.3% (active)"}, {"smiles": "Nn1c(CN2CCN(c3cc4c(cc3F)c(=O)c(C(=O)O)cn4C3CC3)CC2)n[nH]c1=S", "growth": "101%"}, {"smiles": "CN1CCCN(C(c2ccccc2)c2ccc(Cl)cc2)CC1", "note": "(stereo not given)", "growth": "93.5%"}, {"smiles": "C=CCNc1ccc2c3c(cccc13)C(=O)N(CC=C)C2=O", "growth": "102%"}, {"smiles": "C=CC(=O)N[C@@H](/C=C/C(=O)OCC)Cc1ccc(-c2cc(Cl)cc(Cl)c2)cc1", "growth": "-27.4% (active)"}, {"smiles": "COc1ccc(-c2ccc(O)c(C(=O)/C=C/c3cc(OC)c(OC)c(OC)c3)c2)cc1", "growth": "54.5%"}, {"smiles": "CN(C)c1ccc(/C=C(\\C#N)c2cc3ccccc3[nH]2)cc1", "growth": "22.2%"}, {"smiles": "COc1cccc(-c2nn(C(C)(C)C)cc2-c2ccnc(NCCCNS(=O)(=O)c3cccc4ccccc34)c2)c1", "growth": "104%"}, {"smiles": "NCC(O)C(O)C(O)C(O)CO", "note": "(stereo not given)", "growth": "114%"}, {"smiles": "COc1cc2nc(C(=O)N3CCCCC3)cc(Nc3ccccc3)c2cc1OC", "growth": "96.8%"}, {"smiles": "Cc1cc(-c2ccccc2)cc(SC#N)[n+]1[O-]", "growth": "7.14% (active)"}, {"smiles": "Clc1ccc(CCC(Cn2ccnc2)Sc2c(Cl)cccc2Cl)cc1", "note": "(stereo not given)", "growth": "2.26% (active)"}, {"smiles": "O=C(NC(CSSCC(NC(=O)c1ccccc1)C(=O)O)C(=O)O)c1ccccc1", "note": "(stereo not given)", "growth": "60.7%"}, {"smiles": "COc1ccc2c(c1)CCNC21C(=O)Nc2c(Br)cc(Br)cc21", "note": "(stereo not given)", "growth": "117%"}, {"smiles": "CCOC(=O)Nc1ccc2c(c1)C(=O)N(CC)c1ccccc1O2", "growth": "-17% (active)"}, {"smiles": "COc1cccc(NC(=O)c2sc3nc4c(cc3c2N)CCCC4)c1", "growth": "5.68% (active)"}, {"smiles": "COC(=O)c1c(NC(=O)CSc2nnnn2-c2ccc(OC)cc2)sc(C)c1C", "growth": "-6.74% (active)"}, {"smiles": "NS(=O)(=O)c1cccc(NC(=O)C(=O)C2C(=O)Nc3ccccc32)c1", "note": "(stereo not given)", "growth": "159%"}]}]}
